Source: PubChem BioAssay AID493033 (ICCB-Longwood Screening Facility, Harvard Medical School, 2011)
Several values for one entry are separate records, joined by “and”; a condition that tells them apart may be missing. Identical values can stand only once. Among all 100,000 compounds or so, about 930 (0.93%) were called active. Cut-off read from the data, not from the text of the source: active = inhibition mostly above about 56% (no sharp cut-off); inactive = mostly below about 77%. The entries come from a sample that favours actives as a whole.

These molecules were tested against Salicylate synthase (Mycobacterium tuberculosis (strain CDC 1551 / Oshkosh)) (UniProt P9WFX0) (assay: MbtI salicylate synthase inhibitors, primary screen, biochemical, fluorescence intensity (AID 493033)). Conditions: purified MbtI enzyme, fluorescence intensity read-out, stronger effect = higher value, concentration not given here.
Sequence of Salicylate synthase (Mycobacterium tuberculosis (strain CDC 1551 / Oshkosh)) (P9WFX0 whole entry, looked up): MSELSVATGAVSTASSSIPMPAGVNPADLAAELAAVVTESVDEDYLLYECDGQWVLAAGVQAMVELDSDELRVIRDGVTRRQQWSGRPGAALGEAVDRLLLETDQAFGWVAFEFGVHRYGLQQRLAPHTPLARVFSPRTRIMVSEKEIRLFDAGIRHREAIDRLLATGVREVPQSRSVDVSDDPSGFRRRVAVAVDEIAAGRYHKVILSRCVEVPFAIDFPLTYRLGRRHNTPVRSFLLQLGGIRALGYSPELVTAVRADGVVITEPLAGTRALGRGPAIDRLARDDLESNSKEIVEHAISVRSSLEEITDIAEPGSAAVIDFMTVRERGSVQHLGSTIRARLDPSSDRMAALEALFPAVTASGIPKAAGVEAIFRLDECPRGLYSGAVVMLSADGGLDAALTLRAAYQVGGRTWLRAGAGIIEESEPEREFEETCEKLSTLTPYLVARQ

| Structure (SMILES) | inhibition |
| --- | --- |
| CCc1c(C)sc2nc(CC(=O)N3CCOCC3)[nH]c(=O)c12 | -33.3% (inactive) |
| CCCCSC1=NC(C)(C)Nc2ccccc21 | -13.3% (inactive) |
| S=c1[nH]nc(-c2ccncc2)n1/N=C/c1cccnc1 | -6.8% (inactive) and -8.55% (inactive) |
| CCOC(=O)c1cc(S(=O)(=O)NC2CCCc3ccccc32)cn1C (stereo not given) | -4.15% (inactive) |
| O=C(C1=Cc2sc3c(c2CS1)CCCC3)N1CCCC1 | 98.8% (active) |
| Fc1ccc(NC(=S)N2CCN=C2Nc2ccc(F)cc2)cc1 | 72.3% (active) |
| CCCCN=Cc1c(O)n(-c2ccc(Cl)cc2)c(=O)[nH]c1=O | 21.5% (inactive) |
| Cc1cc(C)n(CCCN)n1 | -3.05% (inactive) |
| Cn1cccc1/C=C1\C(=O)NC(=S)N(c2ccccc2)C1=O | 18.1% (inactive) |
| O=C1CSc2ccccc2N1Cc1ccc(Cl)cc1 | -5.75% (inactive) |
| S=C(Cc1ccccc1)N1CCCCC1 | 29.6% (inactive) |
| COc1cc(NS(=O)(=O)c2cc(C)c(Cl)cc2C)c(C(=O)O)cc1OC | -26.2% (inactive) |
| COC(=O)c1ccc(C(=O)Nc2cc(Cl)ccc2Cl)cc1N | -179% (inactive) |
| O=C1C=CC(=O)N1Cc1ccc(Cl)cc1 | 71.7% (active) |
| Oc1ccc(CNc2ccccc2O)cc1 | 92% (active) |
| COc1cccc(N2C(=O)C=CC2=O)c1 | 98.8% (active) |
| CC1=C(C(=O)OC2CCCC2)C(c2cc3c(cc2Cl)OCO3)C2=C(CCCC2=O)N1 (stereo not given) | 116% (inactive) |
| CCc1nc(NCCO)c(C#N)c2c1CCCC2 | -125% (inactive) |
| CCn1cnc2cc(NCc3ccccn3)ccc21 | -5.05% (inactive) |
| O=C(CCCn1c(=O)oc2ccccc21)Nc1cccnc1 | -8.05% (inactive) |
| O=C(NCCCN1CCCC1)C1CCN(c2nc3ccccc3n3cccc23)CC1 | -7.35% (inactive) |
| CCS(=O)(=O)Nc1ccc(Cl)cn1 | 89.8% (inactive) |
| O=C(COC(=O)/C=C/c1cccs1)Nc1ncc(Br)s1 | 0.8% (inactive) |
| O=C(O)C1=Cc2sc3c(c2CS1)CCCC3 | 95.4% (inactive) |

| Structure (SMILES) | inhibition |
| --- | --- |
| COc1ccccc1C(=O)Nc1ccccc1N1CCN(C)CC1 | -4.85% (inactive) |
| Cc1ccc(-n2c(SC(C)C(=O)NC(N)=O)nc3ccccc32)cc1 (stereo not given) | -6.15% (inactive) |
| O=C(CSc1nnc(-c2cccs2)n1-c1ccccc1)OC1CCS(=O)(=O)C1 (stereo not given) | -45% (inactive) |
| c1ccc(Nc2nncs2)cc1 | 12.9% (inactive) |
| Oc1cc2c(cc1O)CN(C(=S)NCCc1ccc(Cl)cc1)CCC2 | 100% (active) |
| COCCn1cnc2ccccc21 | -7.65% (inactive) |
| N#C/C(=C\c1cc2ccccc2nc1N1CCOCC1)C(=O)Nc1ccc2c(c1)OCCO2 | 12% (inactive) |
| COc1cccc(C(=O)Nc2ccccc2C#N)c1OC | -17.5% (inactive) |
| CC1(C)Oc2ccccc2C2CC(c3ccccc3)=NN21 (stereo not given) | 10.8% (inactive) |
| Cc1cc(C)n(C(=O)C2CC=CCC2C(=O)O)n1 (stereo not given) | -7.4% (inactive) |
| Cc1noc(C)c1COc1ccc(C(=O)OCCN2C(=O)c3ccccc3C2=O)cc1 | -17.5% (inactive) |
| O=C1NC(=S)N(c2ccc(Br)cc2)C(=O)/C1=C/c1ccsc1 | 55.9% (active) |
| N#CCCn1cnc2ccccc21 | -6.55% (inactive) |
| CCOC(=O)CSc1ccccn1 | 81.9% (active) |
| CCOC(=O)CSc1cc(C)nc(SCC(=O)OCC)n1 | 7.15% (inactive) |
| COc1ccc(OCCCC(=O)NNc2ccccc2)cc1 | -1.15% (inactive) |
| S=c1[nH]nc(Nc2ccccc2)s1 | 99.7% (active) |
| CC(C)Cn1nccc1N | -12% (inactive) |
| COc1cc(Br)c(CC(=O)N2CCOCC2)cc1OC | -8.25% (inactive) |
| Cc1occc1-c1nnc2sc(Cc3cccc4ccccc34)nn12 | 79.1% (inactive) |
| CCN(CC)c1ccc(C=C(C#N)C#N)c(OC(C)=O)c1 | -99.2% (inactive) |
| COc1cc(C#N)ccc1Oc1nc(CN2CCOCC2)nc2scc(-c3cccs3)c12 | 18.1% (inactive) |
| N#CSc1ccc(N2CCCCC2)cc1 | 21.2% (inactive) |
| C/C(=N/NC(=O)CCc1ccccc1)C1CC1 | -4.85% (inactive) |

| Structure (SMILES) | inhibition |
| --- | --- |
| COc1ccc(OC)c(NC(=O)CS)c1 | 97.5% (active) |
| COc1ccc(-c2nn(-c3ccccc3)cc2/C=C\C(=O)N(C)C)cc1 | -4.25% (inactive) |
| COc1ccc(OC)c(NC(=O)CCN2CCC(C)CC2)c1 | -19.2% (inactive) |
| O=C1C=CC(=O)N1c1ccc(N2CCCCC2)cc1 | 99.7% (active) |
| c1ccc(Cc2nn3c(Cn4cnc5ccccc54)nnc3s2)cc1 | 65.2% (active) |
| Cc1nc(SCC(=O)c2ccc(NS(C)(=O)=O)cc2)n(C2CCCCC2)c1C | -5.8% (inactive) |
| O=C1CCN(C(=S)NCCc2ccccc2)CC1 | 14.8% (inactive) |
| N#C/C(=N\Nc1ccccc1)C(=O)C1CC1 | 97% (active) |
| O=C(CCn1c(=O)oc2ccccc21)Sc1ccc(C(F)(F)F)cc1 | 70.7% (active) |
| COc1ccccc1Nc1nc2c(S(=O)(=O)c3c(C)cc(C)cc3C)nnn2c2ccccc12 | 3.35% (inactive) |
| CNC(=O)c1cc2c(n(-c3ccccc3)c1=O)CC(C)(C)CC2=O | 72.9% (inactive) |
| COC(=O)c1ccc(N)cc1 | 16.6% (inactive) |
| NC(=O)c1nnc(Cc2ccc(Cl)cc2)o1 | -6.1% (inactive) |
| COc1ccccc1C(=O)CSc1cccc[n+]1[O-] | -9.25% (inactive) |
| Cc1nc2cccc[n+]2c(-c2ccccc2)c1C | -10.6% (inactive) |
| Cc1onc(-c2ccccc2)c1C(=O)NNc1ccc(C(C)(C)C)cc1 | 3.55% (inactive) |
| NCCCN1Cc2ccccc2C1 | 1.3% (inactive) |
| COc1ccc(OC)c(NC(=O)CC(Cc2ccccc2OC)C(=O)O)c1 (stereo not given) | 2.1% (inactive) |
| O=C(O)CCCN1C(=O)c2ccccc2Sc2ncccc21 | 4.25% (inactive) |
| c1ccc(C(N2CCOCC2)N2CCOCC2)cc1 | -2.5% (inactive) |
| Cc1cc(C)nc(SCc2nnc(SCC(=O)N3c4ccccc4Sc4ccc(Cl)cc43)o2)n1 | -20.7% (inactive) |
| O=C(OCC(=O)C12CC3CC(CC(C3)C1)C2)c1cccs1 | 13.6% (inactive) |
